# Measured values published in PubChem BioAssay (NCATS).
# Activity calls are given as the source filed them. The call rests on the fitted dose curve; in most records, active means well fitted activation curve with a large enough effect; inconclusive means small, poorly fitted or top-dose-only effect; inactive means flat fitted curve, though single readings scatter.
# Test: Confirmation and Secondary Assay for Modulators of Hemoglobin Beta Chain Splicing at IVS2 705 locus (AID 930)
# Conditions: HeLa EGFP-705 splicing reporter, GFP fluorescence, 48 h; series mostly up to 38.3 µM
# From the text: NIH Chemical Genomics Center [NCGC] NIH Molecular Libraries Screening Centers Network [MLSCN] MLSCN Grant: 1 X01 MH080684-01 PI Name: Dr. Ryszard Kole NCGC Assay Overview: Modulation of Alternative Splicing as Therapy Abnormal splicing is associated with a number of diseases, including cancer and genetic diseases such as cystic fibrosis, muscular dystrophy and beta-thalassemia. Alteration of disease associated splicing patterns provides a promising target for treatment. […] Mutations in the second intron of the b-globin gene at positions 654 or 705 are clinically relevant and cause mis-splicing which results in an out of frame gene product. […] EGFP-705 HeLa Cells as screen system. HeLa cell lines were stably transfected with a construct in which the EGFP (enhanced green fluorescent protein) cDNA was interrupted by the second intron of the beta-globin gene (IVS2-705). The ISV2 intron contains mutations which cause mis-splicing of EGFP and premature termination of EGFP which results in a nonfluorescent protein product. […] Expression of the transgene was driven by the CMV promoter. We concluded that a low molecular weight compound, which restored correct splicing of intron 2 would also generate functional EGFP protein, resulting in a fluorescent signal. Thus, the HeLa cells that express the EGFP-705 construct can be used for validation of splice site specificity of compounds identified in primary screening of the ISV2 654 construct.
# NCGC Assay Protocol Summary: Confirmatory Screening. Freshly thawed HeLa EGFP-705 cells were seeded in 5 ul of optimem media (Invitrogen) containing 2 % fetal calf serum (Hyclone) and 1x penicillin/streptomycin (Invitrogen) at a concentration of 500 cells per well in 1536-well plates. Cells were incubated overnight at 37C in 5% CO2. The next day, cells were treated with DMSO, 500 nM antisense ISV2 654 PNA control oligo, or library compound and allowed to grow at 37C in 5% CO2 for 2 days. The PNA oligo blocked the mutation site in the intron and allowed proper (wild type) splicing to occur, resulting in full length EGFP expression and also allowed for optimization of the assay parameters. Plates were read in the Acumen Explorer (TTP Labtech) using 488 nm laser excitation and 500-520 nm emission PMT filter in a 1 x 8 uM capture mode. Fluorescnet objects ranging in size from 5 to 250 uM were measured and the total peak GFP intensity for each well was used for data analysis. Keywords: Thalassemia, beta-thalassemia, beta-globin, EGFP, ISV2 654, ISV2 705, SSO, PNA, antisense, splicing, MLSMR, MLSCN, NIH Roadmap, qHTS, NCGC
row,SMILES,outcome
1,N[C@@H](Cc1ccccc1)C(=O)O,inactive
2,COc1ccc(CNc2nc(-c3ccccc3OC)nc3ccccc23)c(OC)c1,inactive
3,Nc1nc(Cl)nc2c1ncn2[C@@H]1O[C@@H](CO)[C@@H](O)[C@H]1O,inactive
4,CNc1ncncc1-c1ccc(C(=O)N(C)C)cc1,inactive
5,CN(C)c1ccc(-c2nc(N3CCNCC3)c3ccccc3n2)cc1,inactive
6,CN(C)C(=O)c1ccc(-c2nc(Nc3ccncc3)c3ccccc3n2)cc1,inactive
7,CN(C)c1ccc(-c2nc(Nc3ccncc3)c3ccccc3n2)cc1,inactive
8,Cc1cccc(CNc2nc(-c3ccc(C(=O)N(C)C)cc3)nc3ccccc23)c1,inactive
9,CN(C)C(=O)c1ccc(-c2nc(Nc3ccc(F)cc3)c3ccccc3n2)cc1,inactive
10,Cc1cccc(CNc2ncnc3ccc(-c4ccc(C(=O)N(C)C)cc4)cc23)c1,inactive
11,CN(C)Cc1ccccc1-c1ccc2ncnc(NC3CCNCC3)c2c1,inactive
12,CS(=O)(=O)Nc1cccc(-c2nc(NCc3cccnc3)c3ccccc3n2)c1,inactive
13,COc1ccccc1-c1ccc2ncnc(NCc3cccnc3)c2c1,inactive
14,Cc1cnc(CNc2nc(-c3cccnc3)nc3ccccc23)cn1,inactive
15,CN(C)c1ccc(-c2cc(NCc3ccccc3)ncn2)cc1,inactive
16,COc1ccccc1-c1nc(NCc2ccccc2)c2ccccc2n1,inactive
17,N=c1ccn2c(n1)O[C@@H]1[C@@H](O)[C@H](CO)O[C@H]12,inactive
18,Cc1cccc(CNc2nc(-c3cccnc3)nc3ccccc23)c1,inactive
